This note sets out measurements from PubChem BioAssay AID652217 (Sanford-Burnham Center for Chemical Genomics, 2013).

Screen size: about 1,800 compounds; about 240 (13%) were called active. This is one part of a sample in which actives are shown more often than they occur. Values without a mark were called inactive. Rule as the data show it: active = inhibition above about 40%; inactive = the rest.

For the assay, the target named is NEDD8-conjugating enzyme Ubc12 (Homo sapiens) + NEDD8-activating enzyme E1 regulatory subunit (Homo sapiens) (UniProt P61081+Q13564). Kind of assay: blockade of NEDD8 conjugation to cullin – biochemical, TR-FRET, single concentration, confirmation (AID 652217).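 Also: neddylation substrate is the cullin 1 ring ligase complex with SKP2.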 Particulars: TR-FRET cullin neddylation biochemical assay; at 25 µM; stronger effect = higher value.
NEDD8-conjugating enzyme Ubc12 (Homo sapiens) + NEDD8-activating enzyme E1 regulatory subunit (Homo sapiens), sequence (P61081 whole entry, looked up): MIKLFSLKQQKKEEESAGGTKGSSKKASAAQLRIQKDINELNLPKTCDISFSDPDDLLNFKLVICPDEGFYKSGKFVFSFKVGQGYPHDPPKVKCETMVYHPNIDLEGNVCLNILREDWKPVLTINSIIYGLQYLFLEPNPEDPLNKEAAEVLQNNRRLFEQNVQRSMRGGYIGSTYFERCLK
NEDD8-conjugating enzyme Ubc12 (Homo sapiens) + NEDD8-activating enzyme E1 regulatory subunit (Homo sapiens), sequence (Q13564 whole entry, looked up): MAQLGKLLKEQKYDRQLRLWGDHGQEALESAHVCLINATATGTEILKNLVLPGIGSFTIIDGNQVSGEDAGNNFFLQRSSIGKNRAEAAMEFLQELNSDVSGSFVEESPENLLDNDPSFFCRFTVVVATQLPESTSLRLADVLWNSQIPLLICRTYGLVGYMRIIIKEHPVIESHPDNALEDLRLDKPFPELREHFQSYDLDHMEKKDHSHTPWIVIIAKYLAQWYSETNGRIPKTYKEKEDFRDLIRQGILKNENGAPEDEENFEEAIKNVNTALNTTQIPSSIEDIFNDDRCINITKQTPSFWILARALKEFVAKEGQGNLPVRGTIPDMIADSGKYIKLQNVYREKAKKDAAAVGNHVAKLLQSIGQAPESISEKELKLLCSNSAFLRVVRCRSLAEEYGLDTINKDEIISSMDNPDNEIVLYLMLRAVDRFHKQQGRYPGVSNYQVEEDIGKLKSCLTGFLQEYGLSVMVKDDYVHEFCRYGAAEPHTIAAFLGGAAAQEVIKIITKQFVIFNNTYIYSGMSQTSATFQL
Consider `CC(=CCOc1ccc2ccc(=O)oc2c1)C1=CC(=O)C(C)(C)O1`, for which the inhibition was 44.2% (active).

Take `CCN1c2nc3c(C)cccn3c(=O)c2CC2(C(=O)N(C)C(=O)N(C)C2=O)C1C` (centres undefined): the inhibition is 9.81%.

Regarding `CCC(C)n1c(O)c(/C=N/Nc2nc3c(c(=O)n(C)c(=O)n3C)n2C)c(=O)[nH]c1=S` (centres undefined), the inhibition was -31.5%.

For the compound `CCCCC(=O)N/N=C/c1c(O)n(CCC2=CCCCC2)c(=O)[nH]c1=O`, the inhibition was 2.57%.
